Activity calls are given as the source filed them.
Experiments:
[1] = small molecules captured by biotinylated probe aFSTL3 – biochemical, small-molecule microarray, fluorescence 635/667, stem cell growth factor project, primary screen (AID 1064); settings: higher = more signal;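 note: measures binding of the biotinylated anti-FSTL3 antibody to printed compounds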
[2] = binders from COS7 lysate, DM2A8 probe, primary screen, torsin A project, cell lysate, small-molecule microarray, fluorescence 635/667 (AID 1065); settings: higher = more signal, COS7 lysate expressing mutant human TOR1A
[3] = small molecules captured by biotinylated probe aFGF2 – biochemical, small-molecule microarray, fluorescence 635/667, stem cell growth factor project, primary screen (AID 1067); settings: higher = more signal;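 note: measures binding of biotinylated aFGF2 protein to printed compounds on slides; z-score merges feature fluorescence and signal-to-noise across triplicate slides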
[4] = small molecules captured by biotinylated probe aFGF10 – biochemical, small-molecule microarray, fluorescence 635/667, stem cell growth factor project, primary screen (AID 1071); settings: higher = more signal;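 note: score merges 667 nm spot intensity and signal to noise from triplicate slides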
[5] = molecular target: Neurogenic locus notch homolog protein 2 (Homo sapiens) (UniProt Q04721); test: small molecules binding Notch2 protein – biochemical, small-molecule microarray, 635 nm fluorescence, stem cell growth factors, primary screen (AID 1073); settings: higher = more signal
[6] = molecular target: Pro-neuregulin-1, membrane-bound isoform (Homo sapiens) (UniProt Q02297); test: small molecules binding neuregulin-1 protein – biochemical, small-molecule microarray, fluorescence 635/667, psychiatric disease protein project, primary screen (AID 1075); settings: NRG1 binding, 635 nm fluorescence, higher = more signal;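 note: score combines 667 nm spot fluorescence with signal to noise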
[7] = test system: Neuregulin-1 EGF-like domain; test: small molecules binding NRG1 EGF domain – biochemical, small-molecule microarray, 635 nm fluorescence, primary screen (AID 1081); settings: higher = more signal;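 note: binding of the protein to compounds printed on small-molecule microarray slides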
[8] = FRG1 expression reporter modulators in myotubes – cell-based, C2C12 myotubes, firefly/Renilla luciferase, luminescence, FRG1 inhibition for FSHD, primary screen (AID 1084); settings: FRG1 promoter luciferase, higher = more signal, called active from +8 up or from −8 down
[9] = small molecules captured by biotinylated probe aFST – biochemical, small-molecule microarray, fluorescence 635/667, stem cell growth factor project, primary screen (AID 1086); settings: higher = more signal;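 note: score merges 667 nm fluorescence with signal-to-noise of each printed compound spot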
[10] = binders of probe aHhip on microarray, primary screen, stem cell growth factor project, biochemical, small-molecule microarray, fluorescence 635/667 (AID 1087); settings: higher = more signal;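 note: score merges spot fluorescence at 667nm with spot signal to noise ratio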

Pro-neuregulin-1, membrane-bound isoform (Homo sapiens), sequence (Q02297 whole entry, looked up, the tested form may be a part, canonical isoform): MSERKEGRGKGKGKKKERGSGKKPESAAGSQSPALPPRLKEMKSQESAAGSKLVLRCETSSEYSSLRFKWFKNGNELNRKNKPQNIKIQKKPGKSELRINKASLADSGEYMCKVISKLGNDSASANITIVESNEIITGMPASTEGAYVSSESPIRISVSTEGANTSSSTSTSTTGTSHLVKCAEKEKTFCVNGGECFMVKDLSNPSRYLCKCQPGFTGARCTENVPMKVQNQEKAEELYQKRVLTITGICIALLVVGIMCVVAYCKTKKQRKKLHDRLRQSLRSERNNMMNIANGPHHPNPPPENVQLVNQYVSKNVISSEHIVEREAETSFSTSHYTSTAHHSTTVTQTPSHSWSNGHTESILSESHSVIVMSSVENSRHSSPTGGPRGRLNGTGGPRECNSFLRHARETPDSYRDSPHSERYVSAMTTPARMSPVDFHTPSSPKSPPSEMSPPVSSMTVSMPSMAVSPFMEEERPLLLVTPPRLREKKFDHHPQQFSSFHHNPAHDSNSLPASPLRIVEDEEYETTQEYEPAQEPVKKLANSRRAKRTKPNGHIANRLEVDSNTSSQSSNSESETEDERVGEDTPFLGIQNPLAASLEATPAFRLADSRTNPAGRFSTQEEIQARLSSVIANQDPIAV
Neurogenic locus notch homolog protein 2 (Homo sapiens), sequence (Q04721 whole entry, looked up, canonical isoform): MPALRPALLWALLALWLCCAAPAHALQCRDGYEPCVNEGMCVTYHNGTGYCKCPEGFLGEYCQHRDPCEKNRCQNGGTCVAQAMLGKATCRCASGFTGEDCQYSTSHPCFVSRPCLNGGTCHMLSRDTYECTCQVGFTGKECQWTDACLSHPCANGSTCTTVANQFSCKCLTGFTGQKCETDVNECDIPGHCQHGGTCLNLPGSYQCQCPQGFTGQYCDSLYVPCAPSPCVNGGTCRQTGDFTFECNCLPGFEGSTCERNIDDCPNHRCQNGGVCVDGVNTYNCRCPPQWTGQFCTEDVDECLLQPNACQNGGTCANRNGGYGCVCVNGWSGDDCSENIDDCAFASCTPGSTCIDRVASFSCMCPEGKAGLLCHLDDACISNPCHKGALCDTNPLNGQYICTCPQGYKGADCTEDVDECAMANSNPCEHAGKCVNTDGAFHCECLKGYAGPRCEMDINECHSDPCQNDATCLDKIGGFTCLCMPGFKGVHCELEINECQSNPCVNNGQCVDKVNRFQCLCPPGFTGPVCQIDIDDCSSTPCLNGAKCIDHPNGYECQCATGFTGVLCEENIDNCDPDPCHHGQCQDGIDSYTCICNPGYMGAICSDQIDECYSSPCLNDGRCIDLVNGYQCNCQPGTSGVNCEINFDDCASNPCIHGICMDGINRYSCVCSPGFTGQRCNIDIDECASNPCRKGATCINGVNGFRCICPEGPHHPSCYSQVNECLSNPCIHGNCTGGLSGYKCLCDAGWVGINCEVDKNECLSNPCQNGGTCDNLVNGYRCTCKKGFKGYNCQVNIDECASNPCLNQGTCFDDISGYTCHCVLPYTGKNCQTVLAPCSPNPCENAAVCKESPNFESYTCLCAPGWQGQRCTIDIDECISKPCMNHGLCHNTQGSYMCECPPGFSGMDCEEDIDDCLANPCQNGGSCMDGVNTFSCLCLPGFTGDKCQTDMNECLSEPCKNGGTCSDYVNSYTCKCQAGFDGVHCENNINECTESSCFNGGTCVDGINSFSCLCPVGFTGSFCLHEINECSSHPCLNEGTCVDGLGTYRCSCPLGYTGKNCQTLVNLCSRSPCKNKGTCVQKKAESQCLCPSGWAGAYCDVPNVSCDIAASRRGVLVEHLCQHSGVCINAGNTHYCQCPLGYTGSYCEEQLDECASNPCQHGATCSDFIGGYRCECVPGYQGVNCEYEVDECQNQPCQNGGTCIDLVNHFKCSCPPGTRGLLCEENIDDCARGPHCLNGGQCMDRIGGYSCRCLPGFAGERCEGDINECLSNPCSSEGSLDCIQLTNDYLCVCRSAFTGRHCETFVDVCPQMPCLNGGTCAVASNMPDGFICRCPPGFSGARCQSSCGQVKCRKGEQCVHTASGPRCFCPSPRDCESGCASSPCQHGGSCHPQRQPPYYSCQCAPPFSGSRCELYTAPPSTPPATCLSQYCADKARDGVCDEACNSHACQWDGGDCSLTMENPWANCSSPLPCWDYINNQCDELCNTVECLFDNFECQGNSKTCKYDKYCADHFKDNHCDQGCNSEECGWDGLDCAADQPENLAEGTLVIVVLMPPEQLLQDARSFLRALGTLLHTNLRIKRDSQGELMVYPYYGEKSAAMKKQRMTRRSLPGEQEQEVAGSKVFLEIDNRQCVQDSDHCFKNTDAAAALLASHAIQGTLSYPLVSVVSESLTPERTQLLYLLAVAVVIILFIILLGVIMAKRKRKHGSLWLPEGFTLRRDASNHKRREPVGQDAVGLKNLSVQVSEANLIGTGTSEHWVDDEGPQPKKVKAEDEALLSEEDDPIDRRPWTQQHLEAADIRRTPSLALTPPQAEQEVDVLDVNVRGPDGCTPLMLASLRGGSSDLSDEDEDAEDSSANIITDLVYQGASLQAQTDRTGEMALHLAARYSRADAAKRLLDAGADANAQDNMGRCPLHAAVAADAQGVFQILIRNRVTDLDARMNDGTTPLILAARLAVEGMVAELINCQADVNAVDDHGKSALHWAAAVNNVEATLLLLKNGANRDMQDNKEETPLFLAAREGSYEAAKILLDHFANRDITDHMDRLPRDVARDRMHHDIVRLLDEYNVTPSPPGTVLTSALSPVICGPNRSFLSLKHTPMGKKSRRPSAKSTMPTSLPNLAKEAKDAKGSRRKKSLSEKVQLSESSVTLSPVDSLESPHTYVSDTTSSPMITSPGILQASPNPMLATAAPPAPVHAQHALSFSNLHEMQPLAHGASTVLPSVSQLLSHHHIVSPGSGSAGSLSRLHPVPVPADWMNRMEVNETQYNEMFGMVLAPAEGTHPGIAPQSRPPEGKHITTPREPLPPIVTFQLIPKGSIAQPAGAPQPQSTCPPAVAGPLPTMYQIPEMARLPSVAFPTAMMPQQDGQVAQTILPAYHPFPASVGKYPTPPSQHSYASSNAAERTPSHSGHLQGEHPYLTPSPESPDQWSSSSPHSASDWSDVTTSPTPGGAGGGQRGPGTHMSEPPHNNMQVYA

| Structure (SMILES) | composite z-score [1] | composite z-score [2] | composite z-score [3] | composite z-score [4] | composite z-score [5] | composite z-score [6] | composite z-score [7] | z-score [8] | composite z-score [9] | composite z-score [10] |
| --- | --- | --- | --- | --- | --- | --- | --- | --- | --- | --- |
| CCOC(=O)CCN1C(=O)[C@H]2[C@H]3[C@H](O)[C@H](O)CC(=NNC(=O)OCc4ccccc4)[C@@H]3CC[C@H]2C1=O | -0.326 | 0.695 | -0.158 | 0.504 | 0.88 | 0.716 | 0.971 | -0.518 (inactive) | 0.111 | -0.189 |
| O=c1n(Cc2cc3c(cc2Cl)OCO3)c(=O)n2n1CC[C@@H]1C(=NOCc3ccccc3)[C@H]3O[C@H]3[C@@H](O)[C@@H]12 | -0.381 | 0.188 | -0.14 | 0.47 | 0.589 | 0.114 | 0.428 | -0.611 (inactive) | 0.764 | -0.0645 |
| CCOC(=O)[C@H](CC(C)C)NC(=O)CCC1CC(OC(=O)NCc2cccc3ccccc23)CC2(CCCC(COC(=O)NCCc3ccc(Cl)cc3)O2)O1 (stereo not given in full) | -0.318 | -0.19 | -0.0797 | 0.293 | 0.461 | 0.533 | 0.744 | 1.83 (inactive) | -0.001 | -0.0994 |
| CC(=O)OC[C@H]1O[C@@H](ON=C(C)CCN2CCCc3nc(C)c(C)cc32)[C@H](OC(C)=O)[C@@H](OC(C)=O)[C@@H]1OC(C)=O | -0.63 | 0.165 | -0.127 | 0.76 | 1.41 | 0.394 | 1.07 | 0.935 (inactive) | 0.139 | -0.0618 |
| CC(C)=CCCC(C)=CCON=C1C[C@@H](O)[C@@H](O)[C@@H]2[C@@H]3C(=O)N(Cc4ccccc4)C(=O)[C@@H]3CC[C@@H]12 | -0.249 | 0.585 | -0.0548 | 0.649 | 0.194 | 0.34 | 1.05 | 0.365 (inactive) | 0.172 | 0.204 |
| COC(=O)CC=C[C@@H](C)[C@@H](C=NOC[C@H]1O[C@H](c2ccccc2)C=C[C@@H]1Oc1ccc(OC)cc1)NS(=O)(=O)c1ccc(C)cc1 | 0.577 | -0.564 | -0.127 | -1.06 | -0.766 | -0.754 | -1.29 | -0.461 (inactive) | -0.0763 | -0.0645 |
| COC(=O)CC=C[C@@H](C)[C@@H](C=NOC(C)CN1CCCc2nc(C)c(C)cc21)OC (stereo not given in full) | -0.111 | 0.382 | -0.121 | 0.354 | 0.401 | -0.171 | 0.375 | 0.422 (inactive) | 0.0017 | -0.0237 |
| C[C@H]1CC[C@H]2C(=O)OC(CO)CN2[C@@H]1c1ccc(Br)cc1 (stereo not given in full) | -0.321 | 0.414 | -0.145 | -0.0786 | -0.453 | -0.365 | 0.374 | -0.761 (inactive) | -0.104 | -0.0645 |
| COc1ccc(O[C@H]2C=C[C@@H](c3ccccc3)O[C@@H]2CON=C(C)CCC(=O)OC[C@H]2O[C@H](c3ccccc3)C=C[C@@H]2Oc2ccc(OC)cc2)cc1 | 0.0321 | -0.543 | -0.141 | 0.0207 | -1.5 | -0.496 | -1.1 | 0.634 (inactive) | -0.677 | -0.0994 |
| CO[C@@H]1COC(=O)[C@H](CCSC)NC(=O)CC=C[C@@H](C)COC(=O)[C@H](C)NC(=O)CC=C[C@H]1C | -0.605 | 1.03 | -0.129 | 0.347 | 0.115 | -0.343 | 0.871 | -0.0159 (inactive) | 0.457 | 0.408 |
| O=C1[C@H]2[C@H]3[C@H](O)[C@H](O)CC(=NO[C@@H]4O[C@H](CO)[C@@H](O)[C@H](O)[C@H]4O)[C@H]3CC[C@H]2C(=O)N1c1cccc(Oc2ccccc2)c1 | -0.249 | 0.128 | -0.0867 | 0.435 | 0.387 | -0.106 | 0.843 | 0.0203 (inactive) | -0.278 | -0.0024 |
| COc1cccc([C@@H]2Oc3ccc(OC)cc3C(=O)[C@H]2O)c1 | -0.457 | 0.0796 | 0.0288 | 0.209 | 0.5 | 0.788 | 1.04 | 7.25 (inactive) | -0.0662 | -0.0994 |
| COc1ccc(O[C@H]2C=C[C@@H](c3ccccc3)O[C@@H]2COC(=O)CCC(C)=NO[C@@H]2O[C@H](COC(C)=O)[C@@H](OC(C)=O)[C@H](OC(C)=O)[C@H]2OC(C)=O)cc1 | -0.468 | 0.135 | -0.152 | 0.608 | 0.424 | -0.0533 | 0.929 | 1.09 (inactive) | 0.247 | -0.236 |
| O=C1[C@H]2[C@H]3[C@H](O)[C@H](O)CC(=NOC[C@@H](O)COCc4ccco4)[C@@H]3CC[C@H]2C(=O)N1C[C@@H]1CCCO1 | -0.861 | 2.29 | -0.213 | -0.32 | -0.323 | -0.271 | 1.22 | -0.218 (inactive) | -0.14 | 0.0139 |
| CCOC(=O)[C@H](CC(C)C)NC(=O)CCC1CC(OC(=O)NCc2cccc3ccccc23)CC2(CCCC(COC(=O)NCC3CCCCC3)O2)O1 (stereo not given in full) | -0.338 | 0.194 | -0.0744 | 0.54 | 0.763 | 0.589 | 0.907 | 0.791 (inactive) | 0.615 | 0.0623 |
| CCOC(=O)[C@H](Cc1ccccc1)NC(=O)CCC1CC(OC(=O)NCc2cccc3ccccc23)CC2(CCCC(COC(=O)NCc3ccccc3)O2)O1 (stereo not given in full) | -0.356 | 0.0841 | -0.21 | 0.159 | 0.118 | 0.477 | 0.686 | 0.573 (inactive) | 0.0918 | -0.303 |
| CC(CCC(=O)OC[C@H]1O[C@H](C#Cc2ccccc2)C=C[C@@H]1Oc1ccc(C)cc1)=NO[C@H](C)c1cn([C@H](CO)Cc2ccccc2)nn1 | -0.544 | -0.0618 | -0.122 | 0.191 | 0.369 | 0.527 | 0.529 | 0.546 (inactive) | 0.337 | -0.211 |
| O=C1C[C@@H](O)[C@@H](O)[C@@H]2[C@@H]3C(=O)N(c4cccc(Oc5ccccc5)c4)C(=O)[C@@H]3CC[C@H]12 | -0.499 | 0.247 | -0.0985 | 0.206 | 0.484 | 0.241 | 0.413 | -0.0447 (inactive) | 0.167 | -0.153 |
| CCCNC(=O)OC[C@H]1O[C@H](CCON=C(C)CCN2CCc3nc(CC)c(CC)cc3C2)C=C[C@@H]1Oc1ccc(OC)cc1 | -0.343 | 1.59 | -0.129 | -0.0187 | 0.0329 | 0.51 | 0.428 | 0.31 (inactive) | -0.0665 | 0.5 |
| C#CCCCON=C1C[C@@H](O)[C@@H](O)[C@@H]2[C@@H]3C(=O)N(c4ccc(F)cc4F)C(=O)[C@@H]3CC[C@H]12 | -0.381 | 0.872 | -0.0788 | 0.216 | 0.342 | 0.454 | 0.765 | -1.17 (inactive) | 0.326 | 0.0373 |
| CO[C@H]1COC(=O)CC=C[C@H](C)[C@@H](OC)COC(=O)[C@@H](C)COC(=O)CC=C[C@@H]1C | -0.834 | 2.17 | -0.152 | -0.938 | -1.22 | -0.652 | -0.513 | -0.862 (inactive) | 0.0281 | 0.106 |
| CCc1cc2c(nc1CC)CCN(CCC(C)=NO[C@@H](C)c1cn([C@H](CO)Cc3ccccc3)nn1)C2 | -0.0739 | 0.39 | -0.123 | 0.112 | -0.0274 | 0.373 | -0.0269 | 0.704 (inactive) | 0.283 | 0.115 |
| CO[C@H]1COC(=O)[C@@H](C)COC(=O)[C@@H](OCc2ccccc2)C=C[C@@H]1C | -0.133 | -0.606 | -0.121 | 0.206 | -0.663 | -0.297 | -0.546 | -0.412 (inactive) | -0.155 | 0.0277 |
| CON=C1[C@H]2CCn3c(=O)n(-c4ccccc4)c(=O)n3[C@H]2[C@H](O)[C@@H]2O[C@H]12 | -0.39 | 0.135 | -0.0533 | 0.383 | 0.41 | 0.0959 | 0.561 | -1.17 (inactive) | 0.17 | -0.199 |
| C[C@@H]1C=CCC(=O)OC[C@H]2O[C@@H](C=C[C@@H]2O)[C@H](C)C=CCC(=O)OC1 | -0.711 | 2.13 | -0.175 | -0.32 | -0.302 | -1.03 | 0.765 | -1.28 (inactive) | -0.291 | 0.28 |
| CCOC(=O)[C@H](CC(C)C)NC(=O)CCC1CC(OC(=O)NCc2cccc3ccccc23)CC2(CCCC(COC(=O)NCc3cccc(C(F)(F)F)c3)O2)O1 (stereo not given in full) | -0.5 | 0.0221 | -0.125 | 0.469 | 0.611 | -0.0419 | 0.0188 | -1.03 (inactive) | -0.262 | 0.0749 |

— PubChem BioAssay
